Measured values from the supplement of paper PMC3334620.
The full ranking holds about 33,000 sequences; the median of “E-score (-0.5 to 0.5)” is about -0.032, and the highest 2% start at about 0.36. This is one part of a sample in which the highest values are shown more often than they occur.

biological target: T1, Sko1 (UniProt Q02100); test: PBM E-score (8-mer binding enrichment) (E-score (-0.5 to 0.5)); higher = stronger / more preferred TF binding; conditions: protein concentration: 200 nM; construct: GST-full length
T1 sequence: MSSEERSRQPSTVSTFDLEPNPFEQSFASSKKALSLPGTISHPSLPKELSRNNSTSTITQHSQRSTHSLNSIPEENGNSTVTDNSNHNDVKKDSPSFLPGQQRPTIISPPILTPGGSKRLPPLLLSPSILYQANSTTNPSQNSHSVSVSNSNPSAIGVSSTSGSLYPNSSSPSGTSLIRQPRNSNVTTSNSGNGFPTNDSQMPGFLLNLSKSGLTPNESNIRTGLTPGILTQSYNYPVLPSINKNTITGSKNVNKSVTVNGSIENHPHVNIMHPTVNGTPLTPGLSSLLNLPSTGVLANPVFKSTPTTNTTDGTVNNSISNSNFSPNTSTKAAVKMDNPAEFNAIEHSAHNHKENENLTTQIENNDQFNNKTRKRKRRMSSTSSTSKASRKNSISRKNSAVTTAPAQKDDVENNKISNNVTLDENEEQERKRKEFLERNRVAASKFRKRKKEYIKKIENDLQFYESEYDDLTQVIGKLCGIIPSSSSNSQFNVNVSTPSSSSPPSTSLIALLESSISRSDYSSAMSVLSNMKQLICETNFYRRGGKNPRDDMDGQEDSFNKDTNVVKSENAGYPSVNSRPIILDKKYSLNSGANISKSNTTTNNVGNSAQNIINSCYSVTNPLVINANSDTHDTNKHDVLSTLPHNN
Experimental: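 Universal 'all 10-mer' protein binding microarrays (Agilent AMADID 015681) probed with GST-tagged S. cerevisiae TFs (full-length or DBD) made by in vitro transcription/translation (PURExpress), about 100-200 nM. Bound TF was detected with fluorescent anti-GST. Each ungapped 8-mer (which stands for itself and its reverse complement) is scored by the PBM enrichment score (E-score), a modified Wilcoxon-Mann-Whitney statistic from -0.5 to +0.5, computed with the Universal PBM Analysis Suite. Scale: above 0.35 generally sequence-specific binding.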

Sequence	PBM E-score
ACGAGACT	0.0545
GTCCGTCA	0.179
ACGAGATA	0.207
CTACGGAG	-0.193
CGTATGGC	0.348
AACCGCAC	0.0215
AAGCATAG	-0.128
AAGGTAAG	-0.00253
ACTACTGC	-0.0692
GTGTAAGA	0.0148
ATTCATCG	-0.0686
ATGACATA	0.437
AGACGTGC	0.241
ACGTGTCC	0.318
CCGTGGTC	-0.235
AAGTAAAT	0.139
GCGTATCC	0.142
AGGCTGCC	-0.341
CATTGACG	0.412
AGGACGTG	0.153
CATCCTAA	0.173
GTACGTGA	0.416
AAAGTAAC	0.0224
CCAAGTGC	-0.285
TCCGTCAA	0.0302

Sequence	PBM E-score
ATAACGTC	0.425
AAGGCACG	0.132
CGTTGCAC	0.11
CGCATACG	0.378
GTTACTGA	0.173
CGGACGTA	0.353
AATGAGTA	0.178
GATTACTA	0.204
AAGACGTC	0.419
ATTGACGC	0.319
ACGTTATC	0.413
GAGTCATA	0.122
CTTCGGTC	-0.0632
AATATGAT	0.254
TTACGCAA	0.466
CTAACTTA	0.00938
ATTTAGTG	0.0842
GCAGATGA	-0.0175
GGTCACAA	-0.151
ATTCTATG	0.0207
CTCATTAA	0.0254
CATAAGAC	0.1
ACATCTAG	-0.0627
TAGTGGAA	-0.149
CCAGTGGG	-0.107

Sequence	PBM E-score
ATTGTGCA	0.076
ATGGCTCC	-0.249
ATAACGGA	0.0991
CTAATTTA	0.261
GGTTTGAC	0.0235
AGTAATAG	0.264
TACGTGAA	0.425
GGGTTGCA	-0.00077
CTGCGTCA	0.435
ATAACGGG	0.00173
ATCGTAAT	0.401
AAGAGCAT	0.0596
CAGTATGC	-0.0805
CCTAACGC	0.0788
TGCGCGAA	0.169
CCTCACTC	-0.0833
AAGTACCG	-0.032
TGGTCACA	0.0263
GATACGGA	-0.0181
GCTCAAAC	-0.0717
ATCAGGTG	-0.0909
CGCGTCAA	0.34
TAGAGCCA	-0.278
GCCGTCAC	0.166
ATACGCAT	0.375

Sequence	PBM E-score
CACGTAAG	0.448
GCGATGAC	0.374
AGTGACCA	-0.178
CACCTTTC	-0.223
AAACGTCA	0.47
ATCAGTCA	0.119
CTGGCAAC	-0.23
AACTTACG	0.408
ACGTCGAC	0.385
AACTACGC	0.305
ATCGCTAG	-0.0122
GTACGCAC	0.303
GGTCTGGA	-0.25
CTTCGTCC	-0.226
CTCTGCAA	-0.0293
GATGACAC	0.257
CAACGTGA	0.182
GCTACGTA	0.456
GTATTGCA	0.0688
CGTCATTA	0.487
CCCGTCAA	-0.0876
GCGTCAGA	0.364
CATTTACA	0.103
CCTATGCC	-0.3
CGAATACG	0.406

Sequence	PBM E-score
CGCGTATA	0.244
ACCTGGCG	-0.109
CATTAGCC	-0.188
AGGTGACA	0.118
CAAATTAG	0.104
GGGTCATA	-0.0307
GACGCACA	0.36
ACTACGAG	0.162
ATGGGCAA	-0.138
CTTACGAA	0.275
ACGCGTCT	0.192
CAAAAATC	0.131
AGGACGCA	-0.117
TATCGCCA	0.0834
AGTCATCA	-0.103
CACGTACA	0.389
CTGTCGGC	-0.148
GGTAATAC	0.178
AATTGCGG	-0.172
AAAGCGGT	-0.0789
CATGACCG	0.0181
ACGACGCC	0.0289
TTCGTCAA	0.297
CCGTAGAA	-0.14
CCAGAGAA	0.0433

Sequence	PBM E-score
AACGTGAA	0.14
CTTTGGAA	-0.0181
CCGCAACG	0.0186
CTTGAAAG	-0.0877
AGATACCC	-0.0725
CGTGACGA	0.411
CCGTCACA	0.163
ACTCGTCT	-0.0567
ATACTTAG	-0.0209
GAGCAGAC	-0.0861
CCGCTCAC	-0.0552
AATCTGCC	-0.0515
AAAGCTTA	0.141
ACGCAATG	0.399
ATACATCA	0.382
ATATTTCG	0.235
AGTATGTA	0.0841
CGACGTAA	0.472
CCACGTGA	0.339
AGTTAGCG	0.113
ATTTATAG	0.158
ACGTAAGC	0.455
ACACGTAT	0.463
ACGTGAAC	0.311
ACTGCCTG	-0.0718

Sequence	PBM E-score
CTTATGAC	0.374
GCAGTCAC	-0.0169
CCGTGTTC	-0.0799
GCTACGAA	0.239
ACGTGGAA	0.311
ACGGCCCA	-0.317
GCGTACAC	0.213
CATACTCA	0.0384
GCTGCGTA	0.308
ACGTGAGT	0.331
GCCAGTGA	-0.0654
TAAACGTA	0.42
AAATCATA	0.204
ACGTCACA	0.481
AACGTTTA	0.31
CTCGTCAG	0.176
AACGTGAC	0.277
ACGTACGC	0.453
CGTCACCC	0.409
TCACAACA	0.251
AGATGCAT	-0.0801
CATCATAC	0.377
AAGCGGGT	-0.268
